Data reported in PubChem BioAssay AID1845224 (National Center for Advancing Translational Sciences (NCATS), 2023).
Results filed as inconclusive are left out. Active and inactive are the calls of the source. The call rests on the fitted dose curve; in most records, active means well fitted curve in the direction sought with a large enough effect; inconclusive means small, poorly fitted or top-dose-only effect, or another doubt; inactive means no such curve, though single readings can be large or run the other way.

system: NanoLuc luciferase (engineered Oplophorus gracilirostris luciferase); assay: Confirmatory Nanoluciferase (NLuc) qHTS assay for identification of artifact compounds.; conditions: secreted NLuc in S16 cell medium, luminescence, 5 min; series mostly up to 39 µM
Procedure, shortened: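 Conditioned medium from NLuc-expressing S16 cells (diluted 1:55) as enzyme source; compounds 15 min at room temperature, then Nano-Glo substrate for 5 min. Luminescence normalized to no-enzyme and DMSO controls, fitted to 4-parameter Hill equation.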
Potency means the concentration at half of the fitted maximal effect.

Potency, active:
O=C(CCS(=O)(=O)c1nc(-c2ccc3c(c2)OCO3)cc(C(F)(F)F)n1)Nc1ccccc1C(F)(F)F 12.2 µM, Cc1oc(-c2cccc(Br)c2)nc1CSc1nc2ncccc2[nH]1 8.64 µM

Potency, inactive:
COc1cccc(CNS(=O)(=O)c2cnc(N)nc2)c1, Cc1ccc(-c2nnc(Nc3cccc(Br)c3)c3ccccc23)cc1S(=O)(=O)N1CCCCC1, CCOc1ccccc1NC(=O)Cn1c(=O)n(CCCC(=O)NCc2ccc(C)cc2)c(=O)c2ccccc21, CNS(=O)(=O)c1cn(CC(=O)N2CCN(c3ccc(C(C)=O)cc3)CC2)cc1S(=O)(=O)NC, CCCCCCCCCCCCCC(=O)N[C@@H](C)[C@H](O)c1ccccc1, Cn1cc(S(=O)(=O)N2CCCC2)cc1C(=O)Nc1ccc(C(F)(F)F)cc1, CCc1cccc(NC(=O)Cn2c(=O)n3nc(-c4cccc(F)c4)nc3c3ccccc32)c1, CCOC(=O)c1cccc(NC(=O)c2ccc3snnc3c2)c1, COc1ccc(C2Nc3ccccc3C(=O)N2Cc2ccccc2)cc1Oc1ccc(NC(C)=O)cc1 (stereo unspecified), CC1CCN(c2ccc(-c3cccc(NS(=O)(=O)c4ccc(F)cc4F)c3)nn2)CC1, CCN(CCCNC(=O)CSc1cc(=O)n(C)c2ccccc12)c1ccccc1, O=C(OCc1ccccc1)c1ccccc1O, Cc1ccc(CNCc2cn[nH]c2-c2ccc(C)cc2)cc1, Cc1ccc(CSc2ncccc2C(=O)O)cc1, O=C1NC(=O)/C(=C/c2cccn2-c2ccc(P(=O)(O)O)cc2)N1, O=C(Nc1sc2c(c1-c1nc3ccccc3s1)CCNC2)C(F)F, COC(=O)C1=C[C@@H](C(=O)OC)C2C3=C(C(=O)[C@]2(C)NC(=O)c2ccccc2)[C@H](C)n2c(=O)n(C)c(=O)n2[C@@H]3C1 (stereo partly specified), CCOC(=O)c1c(C)[nH]c(CCC(=O)NCCCN2CCN(c3ccc(F)cc3)CC2)c1C, Oc1ccc(-c2csc(-c3ccc(F)cc3)n2)c(O)c1, COc1ccc(CC(N)C(=O)N[C@H]2[C@@H](O)[C@H](n3cnc4c(N(C)C)ncnc43)O[C@@H]2CO)cc1 (stereo partly specified), CCc1cccc(C)c1NC(=O)Cn1c(=O)n(-c2ccc(C)cc2)c(=O)c2c1cnn2C, COc1ccccc1Oc1coc2cc(O)ccc2c1=O, COC(=O)C1=CO[C@@H](O[C@@H]2O[C@H](CO)[C@@H](O)[C@H](O)[C@H]2O)C2C(CO)=CCC12 (stereo partly specified), Cc1ccc(S(=O)(=O)c2nnn3c2nc(NCc2ccc(F)cc2)c2sccc23)cc1C, C[C@H](CCC(=O)O)[C@H]1CC[C@H]2[C@@H]3CC[C@@H]4C[C@H](O)CC[C@]4(C)[C@H]3CC[C@]12C, COc1ccc(NC(=O)Cn2c(=O)n(CCc3ccccc3)c(=O)c3c4c(sc32)CCCC4)cc1, CCOc1ccc(-c2cc(NC(=O)Nc3ccccc3Cl)c(C(=O)OC)s2)cc1, O=C(Nc1noc2ccccc12)c1c(F)cccc1F, COC(=O)CCC(C)C1CCC2C3CC[C@H]4CC(O)CC[C@@]4(C)C3CC(O)[C@]12C (stereo partly specified)
